In PubChem BioAssay (NCI):
The panel holds about 83,000 compounds, 20% with a hit somewhere; the sample as a whole holds those more often.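 48-hour exposure, single concentration, 96-well plates; percent growth endpoint where 0 means no net growth. Active: below 10.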 Activity calls are given as the source filed them.

Each compound was assayed on PC-3 prostate (assay: NCI-60 one-dose screen, 48 h (100 = growth as untreated, 0 = no growth, -100 = all killed)). Settings: 10 µM unless noted.
Procedure: Growth inhibition of the PC-3 human tumor cell line is measured as a screen for anti-cancer activity. Cells are grown in 96 well plates and exposed to the test compound for 48 hours. Compounds are tested at a single concentration, which is 10^-5 M for most compounds. The reported endpoint is percent growth (GI% or GIPRCNT), where numbers from 0 - 100% represent growth inhibition, and numbers from -100% - 0 represent cell death. For example, a value of 40 represents 60% growth inhibition. A value of 0 means no net growth occurred over the course of the experiment. A value of -40 indicates 40% of cells at the beginning of the experiment died by the end of the experiment. A value of -100 means all cells are dead at the end of the experiment.
NCI-60 Human Tumor Cell Lines Screen was performed using the standard one-dose NCI protocol, which is described in more detail at https://dtp.cancer.gov/discovery_development/nci-60/default.htm.
Compounds with GIPRCNT values below 10 were considered active. Activity score was based on GIPRCNT using the following formula: […]
Score is 0 for GIPRCNT values of 100 or above, 50 for GIPRCNT values of 0, and 100 for GIPRCNT values of -100.

Compound | growth
Clc1ccc2nc3nc4ccc[nH]c4cc3c2c1 | 75.1% (inactive)
COc1cc(/C=C/c2cc(/C=C/c3ccc(O)c(OC)c3)n(-c3c(C)cccc3C)c(=O)n2)ccc1O | -2.22% (active)
Oc1ccccc1-c1nnc(CNc2ccc(Cl)cc2)o1 | 34.5% (inactive)
CCCN1CCN(c2ccc3nc(-c4ccc5nc(-c6ccc(OCC)cc6)[nH]c5c4)[nH]c3c2)CC1 | -69.5% (active)
CCCCCCN(CCCCCC)CCC(O)c1ccc2ccccc2c1 (stereo not given) | 48.6% (inactive)
O=C1/C(=C(/c2ccccc2)N2CCOCC2)Cc2ccccc21 | 12.2% (inactive)
CN(C)c1ccc(N=Nc2ccc(Br)cn2)c(O)c1 | 33.3% (inactive)
NC1=C(Cl)C(=O)c2ccc(S(N)(=O)=O)cc2C1=O | 1.22% (active)
N#Cc1c(-c2ccc(Cl)cc2)nc(N=Nc2c(O)[nH]c3ccc(Cl)cc23)nc1N1CCOCC1 | 99.2% (inactive)
CN1CCN(CCCOc2cccc3nc(Nc4ccc(Cl)c(F)c4)ccc23)CC1 | 39% (inactive)
C=C1C(=O)O[C@H]2[C@H]1CC/C(COC(=O)c1cc3cc(OC)ccc3[nH]1)=C\CC[C@@]1(C)O[C@@H]21 | -71.5% (active)
O=C1/C(=C/c2ccc(OCCCOc3ccc(Cl)cc3)cc2)N=C2SCCCN12 | 45.5% (inactive)
CC(=O)O[C@H]1CC[C@]2(C)[C@H]3CC=C4[C@@H]5CC(C)(C)CC[C@]5(C(=O)NCCNCCNCCN)CC[C@@]4(C)[C@]3(C)CC[C@H]2C1(C)C | 38.9% (inactive)
Cc1nc2c3c(-c4ccccc4)c(-c4ccccc4)oc3ncn2n1 | 91.3% (inactive)
CCCCCCN(CCCCCC)C(=N)c1ccnc2ccccc12 | 58.3% (inactive)
CCOc1cc2ncc(C#N)c(Nc3ccc(F)c(Cl)c3)c2cc1NC(=O)CC1CCSS1 (stereo not given) | -72.6% (active)
CCOc1ccc(C(C)=O)cc1NC(=O)c1cccc(-c2nnn(CC)n2)c1 | 27.3% (inactive)
COc1cc(C(=O)Oc2ccccc2OC(=O)c2cc(OC)c(OC)c(OC)c2)cc(OC)c1OC | 88.8% (inactive)
COc1ccccc1Nc1nc(-c2cc3cccc(C(F)(F)F)c3oc2=O)cs1 | 21.2% (inactive)
COc1ccc(/C=C/c2nc(-c3n[nH]c(=O)n3-c3ccccc3)c3ccccc3n2)cc1 | 95.9% (inactive)

Compound | growth
O=C(O)COc1ccc(Cl)cc1C1CCCCC1 | 102% (inactive)
CN1C(=O)C2(SCC(C(=O)NCc3ccccc3)N2C(=O)C2CCCCC2)c2ccccc21 (stereo not given) | 82.8% (inactive)
OCc1ccc(N2CCc3cccc(F)c3C2)cc1Cl | 89.1% [0.1 µM] (inactive)
CC[C@@H]1O[C@H](O[C@@H](c2cnc[nH]2)[C@H](NC(=O)c2nc([C@H](CC(N)=O)NC[C@@H](N)C(N)=O)nc(N)c2C)C(=O)N[C@H](C)[C@H](O)[C@H](C)C(=O)N[C@@H](C(=O)NCCc2nc(-c3nc(C(=O)NCCCCN=C(N)N)cs3)cs2)[C@@H](C)O)[C@H](O[C@@H]2O[C@H](CO)[C@H](O)[C@H](OC(N)=O)[C@@H]2O)[C@H](C)[C@@H]1C | 71.2% (inactive)
COc1ccc(/C=C\c2cc(OC)c(OC)c(OC)c2)cc1OC(=O)c1cccc(Cn2cc(CCOC(=O)[C@H](N)Cc3cn(C)c4ccccc34)nn2)c1 | 18.8% (inactive)
CN1CCN(Cc2ccc(NC(=O)c3cncc(C#Cc4cncn5ccnc45)c3)cc2C(F)(F)F)CC1 | 90.3% (inactive)
C=CC(=O)Nc1cccc(-c2nc(SC)nc(NCCN3CCOCC3)c2C#N)c1 | 92.7% (inactive)
COc1ccc(SC2c3ccc(C)cc3Oc3nc(N)c(C#N)c(N)c32)cc1 (stereo not given) | -67.9% (active)
CCC(=O)c1ccc(Cl)s1 | 98.4% (inactive)
COc1ccc(-c2nnc(SCC(=O)c3ccc(Cl)cc3)o2)cc1 | 101% (inactive)
O=C1C=C(OCC=C(Cl)Cl)C(=O)c2ccccc21 | 80.9% (inactive)
CCN1CCN(c2nc(NCCNc3ccnc4cc(Cl)ccc34)c3ccccc3n2)CC1 | 24.7% (inactive)
CC[C@]1(O)C[C@@H]2CN(CCc3c([nH]c4ccccc34)[C@@](C(=O)OC)(c3cc4c(cc3OC)N(C)[C@H]3[C@@](O)(C(N)=O)[C@H](O)[C@]5(CC)[C@@H]6C[C@@H]6CN6CC[C@]43[C@@H]65)C2)C1 | 20.7% (inactive)
O=C1NC(=S)N[C@H]1CC(=O)n1cnc2ccccc21 | 101% (inactive)
OC(c1cc2cc(Cl)c(Cl)cc2c2cc(C(F)(F)F)ccc12)C1CCCCN1 (stereo not given) | -84.8% (active)
COc1ccc2c(c1)CC/C(=C\c1cncc(Br)c1)C2=O | 92.7% (inactive)
O=C1c2cc3c(cc2-c2c1c1ccc(Cl)cc1c(=O)n2CCCN1CCOCC1)OCO3 | 74% (inactive)
C=C(C)C1CC(O)C2(C)CCCC3C2C1CC(C)C3(C)CC/C(C)=C/C(O)C1CCC(=O)c2c(OC)cc(OC)cc21 (stereo not given) | 20.9% (inactive)
C=CC(=O)Nc1cccc(-c2nc(SC)nc(NCCc3ccc(OC)c(OC)c3)c2C#N)c1 | 53.2% (inactive)
C=C(C)[C@@H]1CC[C@]2(C(=O)OC)CC[C@]3(C)[C@H](CC[C@@H]4[C@@]5(C)C/C(=C/c6ccc(OC)cc6)C(=O)C(C)(C)[C@@H]5CC[C@]43C)[C@@H]12 | 84.9% (inactive)
